Assay results taken from PubChem BioAssay (NCATS).
Inconclusive results are not listed. Active and inactive are the calls of the source. Unless noted, calls come from the whole dose curve; as a rule, active = well fitted curve in the direction sought with a large enough effect; inconclusive = small, poorly fitted or top-dose-only effect, or another doubt; inactive = no such curve, though single readings can be large; an effect the other way counts as inactive or inconclusive.

How the values were obtained:
[1] = target: Thioredoxin reductase 1, cytoplasmic (Rattus norvegicus) (UniProt O89049); assay: qHTS Assay for Substrates of Mammalian Selenoprotein Thioredoxin Reductase 1 (TrxR1) (AID 488772);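 note: NADPH fluorescence in the first read after selenite addition and not the 8 min delta; series mostly up to about 57 µM; 0% is about no effect; a drop in NADPH fluorescence below the no-compound background marks a TrxR1 substrate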
Method in brief: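 Quantitative HTS in Tris-HCl buffer at pH 7.5 with EDTA and Tween-20, using rat TrxR1, 400 uM NADPH and 400 uM selenite (final). A fall in initial NADPH fluorescence relative to background marked substrate behaviour.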

[2] = target: Flap endonuclease 1 (Homo sapiens) (UniProt P39748); assay: qHTS Validation Assay for the Inhibitors of Human Flap endonuclease 1 (FEN1) (AID 488816); note: % is set by controls: 0 for no effect and ±100 for the full control effect
Method in brief: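 FEN1, dispensed as a 10 nM reagent, was preincubated with pin-transferred compounds for 15 min at room temperature before substrate was added (50 nM final). Plates were read at 0 and 15 min, and a four-parameter Hill equation was fitted to the concentration-response data.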

[3] = target: Methanococcus maripaludis chaperonin (MmCpn) (UniProt Q6LX38); assay: High-Throughput Screening for Modulators of Cytosolic Chaperonin Activity: MmCpn Primary Screen (AID 488978);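 note: 50 nM MmCpn enzyme hydrolysing 30 µM ATP at 37 °C; 0% is about no effect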
Method in brief: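 Measures ATPase turnover of the M. maripaludis chaperonin (50 nM final) against 30 uM ATP over 10 min at 37C, with compound added 5 min beforehand at room temperature. ADP is quantified by HTRF immunodetection.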

[4] = target: Thyrotropin receptor (Homo sapiens) (UniProt P16473); assay: qHTS Assay for Antagonists of the Thyroid Stimulating Hormone Receptor (AID 488980); note: series mostly up to about 58 µM; 0% is about no effect
Method in brief: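 Cells expressing human TSHR (HEK293) are dispensed in HBSS/HEPES containing 70 uM RO 20-1724, compound is added, then TSH at EC80 (4 nM final). Antibody in lysis buffer follows, 30 minutes at room temperature before HTRF detection.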

[5] = target: D(1A) dopamine receptor (Homo sapiens) (UniProt P21728); assay: HTS Assay for Allosteric Agonists of the Human D1 Dopamine Receptor: Primary Screen for Agonists (AID 488981); note: 0% is about no effect
Method in brief: (§1)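 Tetracycline-induced HEK293 T-REx cells force-coupled to calcium signalling were incubated overnight at 30 C and dye-loaded at room temperature. Calcium flux over 180 s after compound addition flagged agonists; a further 180 s read after EC20 dopamine flagged potentiators.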

[6] = Validation screen for small molecules that induce genotoxicity in human embryonic kidney (HEK293T) cells expressing luciferase-tagged ELG1 (AID 493106); note: 0% is about no effect
Method in brief: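 HEK293T cells expressing luciferase-tagged ELG1 were exposed to compound or DMSO vehicle for 16 hr at 37 °C, 5% CO2. Genotoxic stress raises ELG1 levels, so increased luciferase signal after ONE-Glo addition and 30 min at room temperature marks hits.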

[7] = target: ATPase family AAA domain-containing protein 5 (Homo sapiens) (UniProt Q96QE3); assay: Validation screen for small molecules that inhibit ELG1-dependent DNA repair in human embryonic kidney (HEK293T) cells expressing luciferase-tagged ELG1 (AID 493107);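 note: cells co-treated with the DNA-damaging agent 5-fluorouridine alongside compound; series mostly up to about 46 µM; % is set by controls: 0 for no effect and ±100 for the full control effect; inhibitors lower the ELG1-luciferase luminescence signal; nearly all actives have a fitted effect of over 70% in size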
Method in brief: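 HEK293T cells expressing luciferase-tagged ELG1 were co-treated with 5-fluorouridine and compound or DMSO for 16 hr at 37 °C, 5% CO2. Luciferase activity was then read with ONE-Glo after 30 min at room temperature; suppressed signal indicates blocked ELG1 function.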

[8] = target: Thyrotropin-releasing hormone receptor (Homo sapiens) (UniProt P34981); assay: qHTS for Small Molecule Agonists and Allosteric Enhancers of Human TRH Receptor: Validation Screen for Agonists (AID 493127;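 active = calcium activation more than 3 SD above the typical response in the agonist read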;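 note: intracellular calcium rise by fluo-8 fluorescence before TRH EC20 addition; 0% is about no effect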); conditions: TRH receptor agonist cell assay; at 2 µM; stronger effect = higher value
Method in brief: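 TRHR-expressing cells were plated overnight in serum-containing medium, then loaded with fluo-8 calcium dye at room temperature for 30 min–1.5 h. After a 10 s baseline, compound was pin-transferred and calcium fluorescence (ex 480/em 530) read kinetically for agonist response.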

[9] = Nrf2 qHTS screen for inhibitors: Validation (AID 493153; active = well fitted inhibition curve with a large enough effect in the main read-out, with a control signal flat, not every such curve was filed as active); conditions: Potency: luciferase luminescence; viability change: measured here: cytotoxicity max response
Method in brief: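 A549 cells carrying an ARE-driven firefly luciferase reporter, in 5% FBS OPTI-MEM, were treated with compounds in concentration-response for 18-24 h at 37°C. Viability was read by CellTiter-Fluor fluorescence, then Nrf2 activity by luciferase luminescence.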

[10] = qHTS for Inhibitors of Cell Surface uPA Generation: Validation Assay (AID 493164);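 note: RAW 264.7 macrophage cells exposed to compound for 18 h; 0% is about no effect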
Method in brief: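 RAW 264.7, 4000 cells/well, o/n plating; cpd 7-pt 1:5 dilution 2.45 nM–38.3 uM final; 18 h, 37 C/5% CO2; ATP-Lite, 5 s luminescence exposure.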

[11] = Validation screen for small molecules that induce DNA re-replication in SW480 colon adenocarcinoma cells (AID 504364); note: 0% is about no effect
Method in brief: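 SW480 cells seeded at 250 per well were exposed to compound or DMSO for 48 hr at 37 C, 5% CO2, then stained with Hoechst for 40 min. DNA content per nucleus was imaged (405 nm ex, 500-530 nm em).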

[12] = target: M-phase phosphoprotein 8 (Homo sapiens) (UniProt Q99549); assay: qHTS Validation Assay for Inhibitors for MPP8 Chromodomain Interactions with Methylated Histone Tails (AID 488949); note: nearly all actives have a fitted effect of over 55% in size; note: potency is the fitted concentration of half-maximal effect
Method in brief: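 Disruption of the preformed MPP8–trimethyl-H3K9 peptide complex (both 50 nM, 30 min, RT) is measured after 30 min compound exposure, using AlphaScreen proximity beads; aurintricarboxylic acid titration serves as plate control.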

[13] = target: Chromobox protein homolog 1 (Homo sapiens) (UniProt P83916); assay: qHTS Validation Assay for Inhibitors of HP1-beta Chromodomain Interactions with Methylated Histone Tails (AID 488953); note: nearly all actives have a fitted effect of over 50% in size; note: potency is the fitted concentration of half-maximal effect
Method in brief: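 HP1-beta (50 nM) was preincubated 30 min at room temperature with biotinylated H3(1-18)K9me3 peptide (50 nM) in PBS pH 7.4, 0.01% Tween-20, then with compounds 30 min. AlphaScreen signal was read after streptavidin donor/nickel chelate acceptor beads (10 ug/mL final).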

[14] = target: ATP-dependent 6-phosphofructokinase (Trypanosoma brucei brucei) (UniProt O15648); assay: qHTS Assay to Find Inhibitors of T. brucei phosphofructokinase: hit validation (AID 492961);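 note: luminescence reports ADP formed as PFK phosphorylates fructose-6-phosphate with ATP; series mostly up to about 51 µM; % is set by controls: 0 for no effect and ±100 for the full control effect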
Method in brief: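 PFK 1.25 nM, F6P 0.5 mM, ATP 0.1 mM, MgCl2 5 mM, 0.1 M TEA pH 8.0, Tween20 0.01%, BSA 0.1%; 45 min RT. ADP-Glo two-step detection, luminescence. qHTS titration; curve fitting with curve-class categorization.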

[15] = target: D(1A) dopamine receptor (Homo sapiens) (UniProt P21728); assay: HTS Assay for Allosteric Agonists of the Human D1 Dopamine Receptor: Primary Screen for Potentiators (AID 488982); note: 0% is about no effect
Method in brief: as §1

[16] = target: D(1A) dopamine receptor (Homo sapiens) (UniProt P21728); assay: HTS Assay for Allosteric Agonists of the Human D1 Dopamine Receptor: Primary Screen for Antagonists (AID 488983);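 note: calcium flux response to an EC80 dopamine challenge measured with no-wash dye; nearly all actives have a fitted effect of over 65% in size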; note: potency is the fitted concentration of half-maximal effect
Method in brief: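 Tetracycline-induced HEK293 T-REx cells expressing force-coupled D1 were plated overnight at 30 C, dye-loaded for calcium, and read kinetically. Compounds were pinned in, then an EC80 dopamine challenge followed after 180 s to reveal antagonism.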

[17] = target: Transient receptor potential cation channel subfamily V member 1 (Homo sapiens) (UniProt Q8NER1); assay: HTS Assay for Compounds that Act as Enhancers of the Vanilloid Receptor 1 (AID 488979); note: 0% is about no effect
Method in brief: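 TRPV1-expressing cells loaded with Fluo-8 calcium dye; compounds added and calcium influx read kinetically for 3 min (agonist phase), then capsaicin at EC20 added and read 2 min more for enhancement. Fluorescence ex 480/em 520 nm.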

Chromobox protein homolog 1 (Homo sapiens), sequence (P83916 whole entry, looked up): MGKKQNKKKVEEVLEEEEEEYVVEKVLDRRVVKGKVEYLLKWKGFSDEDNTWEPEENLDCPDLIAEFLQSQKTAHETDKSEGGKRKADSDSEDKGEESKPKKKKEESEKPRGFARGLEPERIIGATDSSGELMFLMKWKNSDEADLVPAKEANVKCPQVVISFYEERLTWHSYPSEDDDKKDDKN
Thyrotropin receptor (Homo sapiens), sequence (P16473 whole entry, looked up): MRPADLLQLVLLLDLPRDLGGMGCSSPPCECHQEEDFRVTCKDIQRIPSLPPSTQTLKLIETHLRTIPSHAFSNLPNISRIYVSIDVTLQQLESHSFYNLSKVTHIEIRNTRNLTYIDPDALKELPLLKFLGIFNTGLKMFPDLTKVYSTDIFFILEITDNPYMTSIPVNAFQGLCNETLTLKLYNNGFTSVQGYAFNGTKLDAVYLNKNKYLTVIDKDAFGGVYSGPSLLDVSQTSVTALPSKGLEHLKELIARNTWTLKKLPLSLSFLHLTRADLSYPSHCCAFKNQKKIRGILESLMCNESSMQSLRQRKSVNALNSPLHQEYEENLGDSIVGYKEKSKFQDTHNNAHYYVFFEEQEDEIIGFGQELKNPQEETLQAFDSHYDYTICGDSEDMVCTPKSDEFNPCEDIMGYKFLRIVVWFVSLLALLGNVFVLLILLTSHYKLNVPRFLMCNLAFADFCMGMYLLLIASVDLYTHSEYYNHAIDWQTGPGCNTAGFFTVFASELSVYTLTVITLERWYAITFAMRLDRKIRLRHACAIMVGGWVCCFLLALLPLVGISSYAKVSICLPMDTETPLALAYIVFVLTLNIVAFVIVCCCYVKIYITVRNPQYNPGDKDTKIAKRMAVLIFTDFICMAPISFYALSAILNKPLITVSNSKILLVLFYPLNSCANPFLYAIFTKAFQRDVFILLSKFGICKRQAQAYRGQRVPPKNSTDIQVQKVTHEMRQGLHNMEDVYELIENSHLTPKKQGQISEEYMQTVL
Thioredoxin reductase 1, cytoplasmic (Rattus norvegicus), sequence (O89049 whole entry, looked up): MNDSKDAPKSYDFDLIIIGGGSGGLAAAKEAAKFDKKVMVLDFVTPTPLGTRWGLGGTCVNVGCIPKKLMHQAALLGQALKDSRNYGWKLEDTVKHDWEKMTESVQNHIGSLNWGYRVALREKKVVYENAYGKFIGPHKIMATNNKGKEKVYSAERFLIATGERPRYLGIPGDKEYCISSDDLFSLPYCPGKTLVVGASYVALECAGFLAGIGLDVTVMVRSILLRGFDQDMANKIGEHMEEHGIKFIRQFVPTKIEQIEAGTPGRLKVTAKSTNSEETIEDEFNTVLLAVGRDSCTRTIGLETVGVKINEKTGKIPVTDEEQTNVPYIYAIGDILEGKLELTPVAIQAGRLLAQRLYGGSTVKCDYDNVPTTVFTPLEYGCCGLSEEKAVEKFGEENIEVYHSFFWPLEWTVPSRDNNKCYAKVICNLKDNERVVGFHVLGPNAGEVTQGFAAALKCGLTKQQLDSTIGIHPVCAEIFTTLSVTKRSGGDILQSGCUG
Flap endonuclease 1 (Homo sapiens), sequence (P39748 whole entry, looked up): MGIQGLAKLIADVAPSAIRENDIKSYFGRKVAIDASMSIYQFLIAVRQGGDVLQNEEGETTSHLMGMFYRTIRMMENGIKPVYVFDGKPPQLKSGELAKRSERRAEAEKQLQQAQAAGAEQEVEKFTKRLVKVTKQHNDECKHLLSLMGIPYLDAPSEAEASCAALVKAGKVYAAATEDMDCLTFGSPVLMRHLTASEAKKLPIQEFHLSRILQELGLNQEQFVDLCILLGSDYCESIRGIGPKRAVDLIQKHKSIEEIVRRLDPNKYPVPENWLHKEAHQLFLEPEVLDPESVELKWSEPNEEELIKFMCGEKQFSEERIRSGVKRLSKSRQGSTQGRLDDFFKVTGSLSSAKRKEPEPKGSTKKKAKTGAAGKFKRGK
Methanococcus maripaludis chaperonin (MmCpn), sequence (Q6LX38 1-543): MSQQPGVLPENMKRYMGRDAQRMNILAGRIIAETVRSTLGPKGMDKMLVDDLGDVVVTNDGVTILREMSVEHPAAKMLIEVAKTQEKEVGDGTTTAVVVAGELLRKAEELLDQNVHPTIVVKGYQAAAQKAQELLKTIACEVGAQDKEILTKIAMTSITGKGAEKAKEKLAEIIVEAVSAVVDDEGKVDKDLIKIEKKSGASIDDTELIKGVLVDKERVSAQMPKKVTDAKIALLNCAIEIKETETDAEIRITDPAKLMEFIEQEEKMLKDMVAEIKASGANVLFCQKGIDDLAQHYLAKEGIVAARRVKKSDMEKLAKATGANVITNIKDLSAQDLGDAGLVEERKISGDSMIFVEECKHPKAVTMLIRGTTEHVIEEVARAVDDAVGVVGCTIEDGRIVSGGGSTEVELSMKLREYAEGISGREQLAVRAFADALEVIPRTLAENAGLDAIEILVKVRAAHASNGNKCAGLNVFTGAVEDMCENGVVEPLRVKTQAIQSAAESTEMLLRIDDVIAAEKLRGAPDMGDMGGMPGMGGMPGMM
ATP-dependent 6-phosphofructokinase (Trypanosoma brucei brucei), sequence (O15648 whole entry, looked up): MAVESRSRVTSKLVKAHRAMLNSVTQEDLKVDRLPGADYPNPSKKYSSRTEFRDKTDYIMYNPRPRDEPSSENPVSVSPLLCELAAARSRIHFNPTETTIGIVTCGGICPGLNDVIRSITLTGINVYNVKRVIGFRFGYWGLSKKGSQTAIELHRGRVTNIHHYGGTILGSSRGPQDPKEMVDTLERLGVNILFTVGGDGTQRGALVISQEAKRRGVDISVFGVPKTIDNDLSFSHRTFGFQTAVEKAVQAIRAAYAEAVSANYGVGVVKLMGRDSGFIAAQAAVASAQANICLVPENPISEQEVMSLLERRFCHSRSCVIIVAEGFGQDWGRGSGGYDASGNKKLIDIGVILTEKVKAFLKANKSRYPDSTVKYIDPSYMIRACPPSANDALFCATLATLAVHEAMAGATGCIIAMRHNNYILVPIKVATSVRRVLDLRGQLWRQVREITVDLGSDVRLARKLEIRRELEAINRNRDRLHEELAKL
Thyrotropin-releasing hormone receptor (Homo sapiens), sequence (P34981 whole entry, looked up): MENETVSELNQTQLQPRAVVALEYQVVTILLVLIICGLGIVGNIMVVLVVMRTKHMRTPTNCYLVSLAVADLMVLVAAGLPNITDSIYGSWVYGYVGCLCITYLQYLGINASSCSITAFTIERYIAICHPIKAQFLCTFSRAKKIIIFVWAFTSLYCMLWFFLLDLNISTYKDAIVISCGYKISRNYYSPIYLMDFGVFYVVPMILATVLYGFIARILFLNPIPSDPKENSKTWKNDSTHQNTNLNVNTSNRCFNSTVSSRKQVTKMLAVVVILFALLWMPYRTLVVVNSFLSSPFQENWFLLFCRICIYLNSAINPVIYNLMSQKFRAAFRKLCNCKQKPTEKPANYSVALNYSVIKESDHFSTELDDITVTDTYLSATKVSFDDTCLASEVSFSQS
D(1A) dopamine receptor (Homo sapiens), sequence (P21728 whole entry, looked up): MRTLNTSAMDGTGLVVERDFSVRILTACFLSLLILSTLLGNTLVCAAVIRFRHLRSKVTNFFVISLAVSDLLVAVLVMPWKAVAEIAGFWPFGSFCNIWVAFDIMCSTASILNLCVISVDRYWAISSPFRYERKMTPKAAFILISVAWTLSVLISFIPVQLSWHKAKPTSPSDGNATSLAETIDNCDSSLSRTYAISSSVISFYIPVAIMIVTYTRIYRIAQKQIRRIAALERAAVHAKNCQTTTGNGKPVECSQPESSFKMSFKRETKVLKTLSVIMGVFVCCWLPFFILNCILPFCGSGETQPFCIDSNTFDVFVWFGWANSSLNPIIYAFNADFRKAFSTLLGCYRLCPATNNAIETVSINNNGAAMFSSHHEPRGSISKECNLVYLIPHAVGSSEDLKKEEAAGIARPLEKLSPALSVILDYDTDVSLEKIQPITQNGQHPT
M-phase phosphoprotein 8 (Homo sapiens), sequence (Q99549 whole entry, looked up): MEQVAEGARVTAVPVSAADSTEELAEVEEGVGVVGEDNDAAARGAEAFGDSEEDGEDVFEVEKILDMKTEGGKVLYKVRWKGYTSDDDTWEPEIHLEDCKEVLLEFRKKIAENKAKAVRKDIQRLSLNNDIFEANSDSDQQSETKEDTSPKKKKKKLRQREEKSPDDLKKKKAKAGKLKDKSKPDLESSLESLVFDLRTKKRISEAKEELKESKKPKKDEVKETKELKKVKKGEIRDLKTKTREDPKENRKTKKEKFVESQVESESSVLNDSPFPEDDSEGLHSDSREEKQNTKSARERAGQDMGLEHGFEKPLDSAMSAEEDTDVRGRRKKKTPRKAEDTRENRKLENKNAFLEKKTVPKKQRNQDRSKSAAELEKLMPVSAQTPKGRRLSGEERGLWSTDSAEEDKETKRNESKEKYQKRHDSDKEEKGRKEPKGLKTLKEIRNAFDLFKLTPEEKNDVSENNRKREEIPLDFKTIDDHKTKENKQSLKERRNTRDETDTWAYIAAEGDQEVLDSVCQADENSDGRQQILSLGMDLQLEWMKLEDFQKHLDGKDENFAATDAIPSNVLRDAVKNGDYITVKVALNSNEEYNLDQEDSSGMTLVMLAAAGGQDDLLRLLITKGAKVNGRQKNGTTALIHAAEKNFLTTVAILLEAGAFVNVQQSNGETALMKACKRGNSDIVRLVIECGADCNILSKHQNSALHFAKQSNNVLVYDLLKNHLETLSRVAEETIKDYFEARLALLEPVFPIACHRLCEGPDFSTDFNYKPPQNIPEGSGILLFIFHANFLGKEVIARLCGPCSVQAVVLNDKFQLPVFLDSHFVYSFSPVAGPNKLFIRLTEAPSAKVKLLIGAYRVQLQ

CN(C)CCC=C1c2ccccc2CCc2ccccc21
9.1%: viability change [9]
inactive: outcome [1] | Potency [2] | Potency [3] | outcome [4] | Potency [5] | Potency [6] | outcome [7] | activation [8] 1.31% | Potency [9] | outcome [10] | outcome [11]

CSc1ccc2c(c1)N(CCC1CCCCN1C)c1ccccc1S2 (stereo unspecified)
inactive: outcome [1] | Potency [2] | Potency [3] | outcome [4] | Potency [5] | Potency [6] | outcome [7] | outcome [10] | outcome [11]
active: Potency [12] 11.2 µM | Potency [13] 28.2 µM

O=C1O[C@H]([C@@H](O)CO)C(O)=C1O
inactive: Potency [14]

Cc1c(O)cccc1C(=O)N[C@@H](CSc1ccccc1)[C@H](O)CN1C[C@H]2CCCC[C@H]2C[C@H]1C(=O)NC(C)(C)C
inactive: Potency [14]

O=C1N=C(O)CN1/N=C/c1ccc(-c2ccc([N+](=O)[O-])cc2)o1
-12.1%: viability change [9]
inactive: Potency [2] | Potency [12] | Potency [3] | outcome [4] | Potency [5] | outcome [15] | Potency [16] | Potency [6] | outcome [7] | Potency [9] | outcome [10] | outcome [11]

C[C@@H]1CN(c2c(F)c(F)c3c(=O)c(C(=O)O)cn(C4CC4)c3c2F)C[C@H](C)N1
inactive: Potency [14]

CCN(CC)C(C)CN1c2ccccc2Sc2ccccc21 (stereo unspecified)
-0.429%: viability change [9]
inactive: outcome [1] | Potency [2] | Potency [12] | Potency [3] | Potency [5] | outcome [15] | Potency [16] | Potency [6] | outcome [7] | Potency [9] | outcome [10]
active: Potency [13] 0.0299 µM

CSc1ccc2c(c1)C(N1CCN(C)CC1)Cc1ccccc1S2 (stereo unspecified)
active: Potency [12] 44.7 µM | Potency [13] 39.8 µM | Potency [16] 0.316 µM
inactive: outcome [1] | Potency [2] | Potency [3] | Potency [5] | outcome [15] | Potency [14] | Potency [6] | activation [8] 5.38% | Potency [9] | outcome [10] | outcome [11]
-13.4%: viability change [9]

CNCCC(Oc1ccc(C(F)(F)F)cc1)c1ccccc1 (stereo unspecified)
3.02%: viability change [9]
inactive: outcome [1] | Potency [2] | Potency [12] | Potency [3] | outcome [4] | outcome [15] | Potency [6] | outcome [7] | activation [8] 22.8% | Potency [9] | outcome [10] | outcome [11]

NCCNCCNCCN
inactive: Potency [14]

CCCCN(CCCC)CCCOC(=O)c1ccc(N)cc1
inactive: Potency [14]

Nc1ncnc2c1ncn2[C@@H]1O[C@H](CO)[C@@H](O)[C@H]1O
inactive: outcome [1] | Potency [2] | Potency [12] | Potency [13] | Potency [3] | Potency [5] | outcome [15] | Potency [16] | Potency [14] | Potency [6] | outcome [7] | Potency [9] | outcome [10]
4.32%: viability change [9]

NCC(=O)CCC(=O)O
inactive: Potency [14]

COC(=O)C1=C(C)NC(C)=C(C(=O)OC)C1c1ccccc1[N+](=O)[O-]
inactive: outcome [1] | Potency [2] | Potency [3] | outcome [17] | outcome [4] | Potency [5] | activation [8] 0.938% | outcome [10] | outcome [11]
